Screening data from PubChem.
HepG2 viability: qHTS for Inhibitors of TGF-b: Cytotox Counterscreen; HepG2 CAGA-GFP viability, ATP luminescence, 18 h; Potency, µM (doses to about 46.1 µM), usual class: cytotoxic; 410,000 compounds, 0.76% hits; AID 588856, 2011
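CellTiter-Glo luminescence gave cytotoxicity after 18 hours at 37 degrees C. The cells were HepG2 CAGA-GFP in 1% FBS DMEM, stimulated with 500 pg/mL TGF-beta after compound addition. %Activity was normalised to no-cell wells (complete cell-killing) and DMSO (no toxicity), and curves were fitted and classified.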
HT1080-NT tox: qHTS for induction of synthetic lethality in tumor cells producing 2HG: qHTS for the HT-1080-NT fibrosarcoma cell line; HT-1080-NT fibrosarcoma viability, CellTiter-Glo ATP luminescence, 48 h; 360,000 compounds, 1.6% hits; Potency, µM (titrated, usually from 46.1 µM), actives largely listed as cytotoxic; AID 686970, 2013;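 also: NT is the 2HG producing partner of a matched IDH1 knockdown line; nearly all actives have a fitted effect of over 55% in size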
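750 cells/well, RPMI + 5% FBS; 2 h settle, compound pin-transfer, 48 h at 37 degrees C. CellTiter-Glo 10 min RT, luminescence. Normalized to DMSO and media-only wells.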
HT1080 IDH1KD tx: qHTS for induction of synthetic lethality in tumor cells producing 2HG: qHTS for the HT-1080-IDH1KD cell line; HT-1080 IDH1 knockdown viability, ATP luminescence, 48 h; Potency, µM (highest dose often 46.1 µM), actives largely listed as cytotoxic; 360,000 compounds, 2% hits; AID 686971, 2013
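In this qHTS, HT-1080 cells depleted of IDH1 are exposed for 48 h at 37 °C to compound titrations. Toxicity is scored from CellTiter-Glo luminescence, with DMSO as full viability and medium alone as none.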
IL-1B inflam inh: qHTS for Inhibitors of Inflammasome Signaling: IL-1-beta AlphaLISA Primary Screen; THP-1 LPS/ATP IL-1B secretion, AlphaLISA, 16 h; hits give low values; 360,000 compounds, 4.7% hits; activity change, % at 57.5 µM; in the data active = activity change below about -50%; inconclusive = mostly about -30% to -49%
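THP-1 cells pretreated 1 hr with compounds (up to 57.5 uM final), then stimulated with LPS (250 ng/mL final) plus ATP (1.25 mM final); secreted IL-1B measured by AlphaLISA after 16 hr, decreased signal indicating inhibition.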
TGFb inhibitor: qHTS for Inhibitors of TGF-b; AID 588855, 2011; HepG2 CAGA-GFP TGF-b/SMAD3 reporter, GFP fluorescence, 18 h; TGF-beta stimulated, 500 pg/mL final; Potency, µM (top dose mostly 46.1 µM), actives largely listed as inhibitors; 410,000 compounds, 1.2% hits; also: nearly all actives have a fitted effect of over 65% in size
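HEPG2 CAGA-GFP cells (1000/well, DMEM with 1% FBS) were pre-incubated 2 h at 37 degrees C, given compound by pin tool, then stimulated with TGF-beta at 500 pg/mL final for 18 h before per-cell GFP fluorescence imaging.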
Giardia killer: Small Molecules that selectively kill Giardia lamblia: qHTS | Giardia lamblia trophozoite viability | activity change, % at 7.66 µM, hits read low | 340,000 compounds, 0.15% hits | AID 540267, 2011; in the data active = activity change below about -80%; inconclusive = between about -30% and that limit;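 also: parasites exposed to compound for two days anaerobically before the ATP read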
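Luminescence from cellular ATP indicates surviving trophozoites (100 cells/well) following 48 hrs anaerobic compound treatment at 37 deg C; signal develops 15-30 min at room temperature.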
Each line names hits and unclear results; the compound was inactive in the other large screens; ! = not active in a repeat. Sampled rows, rich in hits. Any-hit rate of the full collection: about 6.5%. Unless noted, calls follow the shape of the dose curve; as a rule, active = well fitted curve in the direction sought with a large enough effect; inconclusive = small, poorly fitted or top-dose-only effect, or another doubt; inactive = no such curve, though single readings can be large; an effect the other way counts as inactive or inconclusive.

CCOC(=O)c1c(-c2ccc(-c3ccccc3)cc2)csc1NC(=O)CCN1CCOCC1	HT1080-NT tox inconclusive, HT1080 IDH1KD tx inconclusive, IL-1B inflam inh -50, TGFb inhibitor inconclusive
CCOc1ccc(CNC(=O)Cn2ccc3cc(S(=O)(=O)N4CCCCC4)ccc32)cc1	none (no result: HT1080-NT tox, HT1080 IDH1KD tx, IL-1B inflam inh, Giardia killer)
O=C(CC(=O)Nc1ccccc1[N+](=O)[O-])Nc1ccccc1[N+](=O)[O-]	IL-1B inflam inh -64
CCOC(=O)[C@]12CCCC=C1N(CCC1=CCCCC1)C(=O)[C@H](CC(=O)NCC1CCCCC1)C2	HT1080-NT tox inconclusive, HT1080 IDH1KD tx 23µM, IL-1B inflam inh inconclusive (no result: HepG2 viability, TGFb inhibitor, Giardia killer)
CN(C)S(=O)(=O)c1cccc(NC(=O)CNc2cccc(S(=O)(=O)N3CCCCC3)c2)c1	none (no result: Giardia killer)
CCCCCCCCN1C(=O)[C@H](CC(=O)NCC2CCCCC2)C[C@@]2(C(=O)OCC)CCCC=C12	IL-1B inflam inh -51 (no result: HepG2 viability, TGFb inhibitor, Giardia killer)
C=C(C)CNC(=S)NNC(=O)c1ccco1	HT1080-NT tox 2µM, HT1080 IDH1KD tx inconclusive, TGFb inhibitor inconclusive
CN(C)c1nc(Cl)nc(N(C#N)CCOc2ccccc2)n1	IL-1B inflam inh -86
Cc1cc(C)c(OCCN(C)Cc2ccccc2)c(Br)c1	none
N#Cc1c(N2CCN(C(=O)c3ccccc3)CC2)nc(-c2ccccc2)c2c1CCCC2	HT1080-NT tox inconclusive, HT1080 IDH1KD tx inconclusive, IL-1B inflam inh inconclusive, TGFb inhibitor inconclusive
O=C(CCN1CCN(c2ccccc2)CC1)Nc1ccc2c(c1)OCO2	none
O=C(c1ccco1)N(CCCN1CCOCC1)c1nc(-c2ccc(Cl)cc2)cs1	HT1080-NT tox inconclusive, HT1080 IDH1KD tx inconclusive, IL-1B inflam inh inconclusive
COC(=O)C1=C(C)N(c2ccc(S(N)(=O)=O)cc2)C(=O)C1	none
CN(CC(=O)Nc1ccc(F)cc1)C(=O)COC(=O)/C=C/c1ccc(OC(F)F)cc1	IL-1B inflam inh -87
Cc1ccc(S(=O)(=O)CC(=O)Nc2nnc(C(C)C)s2)cc1	none
Brc1ccc(N=Nc2ccc3ccccc3n2)cc1	Giardia killer -81 (no result: IL-1B inflam inh)
COc1ccc(C(=O)N(c2ccccc2)c2nccc3ccccc23)cc1OC	none
CCCOc1ccccc1/C=C1/C(=O)ON=C1C	IL-1B inflam inh -52
COc1ccc(/C=N/NC(N)=S)cc1	HT1080-NT tox inconclusive
COCCCN(C(=O)c1ccco1)c1nc(-c2ccc(OC)cc2)cs1	none
O=C(O)Cc1cn(Cc2ccc(F)cc2)c2ccccc12	TGFb inhibitor inconclusive
Cc1ccc2oc(=O)c(-c3nc(-c4cccs4)no3)cc2c1	none (no result: HT1080-NT tox, HT1080 IDH1KD tx, IL-1B inflam inh, Giardia killer)
NC1=NC(c2ccc(Br)cc2)n2c(nc3ccccc32)N1 (stereo not given)	HT1080-NT tox inconclusive, IL-1B inflam inh -81!, TGFb inhibitor inconclusive
CCCOc1ccc(C(=O)Nc2sc3c(c2C(=O)OCC)CCCCC3)cc1	none (no result: HT1080-NT tox, HT1080 IDH1KD tx, IL-1B inflam inh, Giardia killer)
O=C(NCc1cccnc1)c1ccc(COc2ccc(Cl)cc2Cl)o1	none
O=C(CSC1=NC2(CCCCC2)N=C1c1ccccc1)Nc1ccc2c(c1)OCCO2	IL-1B inflam inh -80
Clc1ccccc1-c1csc(Nc2cccnc2)n1	HT1080 IDH1KD tx inconclusive, IL-1B inflam inh -60
CN=C(NC#N)SCC(=O)c1ccc(Cl)cc1Cl	none
Nc1ccc(C(=O)OCC(=O)N2c3ccccc3Sc3ccccc32)cc1[N+](=O)[O-]	TGFb inhibitor inconclusive
COc1ccc(CCNCC(O)COc2ccc(OC)cc2C(C)(C)C)cc1 (stereo not given)	HT1080-NT tox inconclusive, HT1080 IDH1KD tx 18µM, IL-1B inflam inh -97, TGFb inhibitor inconclusive
COc1ccc(-c2cn[nH]c2-c2ccc(OCC(=O)NN)cc2O)cc1	none
O=C(c1ccco1)N1N=C(c2ccc(Br)cc2)CC1c1ccco1 (stereo not given)	IL-1B inflam inh -67
O=C(NCc1ccc(F)cc1)C1CCCN(S(=O)(=O)c2ccc(Br)s2)C1 (stereo not given)	IL-1B inflam inh -53
COCCNC(=O)C(=O)Nc1ccc2c(c1)N(S(=O)(=O)c1cccs1)CCC2	HT1080-NT tox inconclusive, HT1080 IDH1KD tx 6.5µM
CCOC(=O)C1(CCOc2ccccc2)CCN(Cc2ccc(OC)c(O)c2)CC1	IL-1B inflam inh -52
CN(Cc1cccc(F)c1)C(=O)CN1CCN(S(=O)(=O)c2ccc3c(c2)OCCCO3)CC1	IL-1B inflam inh inconclusive
C[C@H]1Cn2cnc(C(=O)Nc3ccc(CNC(=O)OC(C)(C)C)cc3)c2C(=O)N1	IL-1B inflam inh inconclusive (no result: Giardia killer)
COCCn1c(-c2ccc(C)cc2)nc2c(c(=O)c3ccccc3n2C)c1=O	HT1080-NT tox inconclusive, Giardia killer inconclusive
FC(F)Oc1ccc(-n2cc(-c3ccccc3)[n+]3c2CCCCC3)cc1	none
COc1ccc(C(=O)Nc2ccc(N3CCCC3)cc2)cc1	none
COc1ccc(-c2cc3nc(C)n(N)c(=O)c3s2)cc1	HepG2 viability 2.8µM, HT1080-NT tox 4.1µM, HT1080 IDH1KD tx 5.8µM, Giardia killer inconclusive
CC(CC(=O)Nc1ncc([N+](=O)[O-])s1)c1ccccc1 (stereo not given)	HT1080-NT tox inconclusive, HT1080 IDH1KD tx inconclusive, IL-1B inflam inh -63, Giardia killer -86
CO/N=C/c1ccc(N2CCN(C(=O)c3ccc(F)cc3)CC2)c([N+](=O)[O-])c1	none
c1ccc(-c2nc(-c3ccco3)n3ccccc23)cc1	IL-1B inflam inh -92
COc1ccc(C(C)(O)c2nc(-c3cccc(C(C)C)c3)cs2)cc1 (stereo not given)	HepG2 viability 20µM, HT1080-NT tox inconclusive, HT1080 IDH1KD tx inconclusive, TGFb inhibitor inconclusive (no result: Giardia killer)
